PubChem BioAssay AID1159580 (chemical genetic matrix, 2015)
Out of some 5,500 compounds screened, about 2,000 (36%) were called active. Inconclusive results (about 18%) are left out. The list shows a part of the results. Values without a mark were called inactive. No stated cut-off is given here; in the data, active means normalized growth mostly below about 0.91 (no sharp cut-off); inconclusive means no clear call, values can overlap the other calls; inactive means mostly above about 0.92.

Test: chemical genetic growth profiling, strain panel (AID 1159580);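 further: tested at 20 µM; growth read once vehicle control cultures reached saturation at 30 °C; 1 = growth at the plate median or of vehicle wells; lower values mean less growth of the strain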
Details: S. cerevisiae deletion strains, growth OD
[1] = locus YMR307W, strain GAS1, hits give low values
[2] = locus YPL055C, strain LGE1, hits give low values
[3] = locus YHR030C, strain SLT2, hits give low values

O=C1NCN(c2ccccc2)C12CCN(CC1COc3ccccc3O1)CC2 (stereo unspecified)
normalized growth (locus YAL040C, strain CLN3, hits give low values): 1 | normalized growth (locus YCL061C, strain MRC1 (second series), hits give low values): 1.01 | normalized growth (locus YDR363W, strain ESC2, hits give low values): 0.998 | normalized growth (locus YER002W, strain NOP16, hits give low values): 1.02 | normalized growth (locus YGR229C, strain SMI1, hits give low values): 0.999 | normalized growth [1]: 0.999 | normalized growth (locus YNL128W, strain TEP1, hits give low values): 1.04 | normalized growth (locus YNL175C, strain NOP13, hits give low values): 1.02 | normalized growth (locus YNL197C, strain WHI3, hits give low values): 1.02 | normalized growth (locus YNL224C, strain SQS1, hits give low values): 1 | normalized growth (locus YOR083W, strain WHI5 (second series), hits give low values): 1.04 | normalized growth [2]: 1.01

Oc1cc(Cl)ccc1Oc1ccc(Cl)cc1Cl
normalized growth (locus YAL021C, strain ccr4, hits give low values): 0.0638 (active) | normalized growth (locus YAL026C, strain drs2, hits give low values): 0.0609 (active) | normalized growth (locus YAL030W, strain snc1, hits give low values): 0.0536 (active) | normalized growth (locus YBL061C, strain skt5, hits give low values): 0.0556 (active) | normalized growth (locus YBR009C, strain hhf1, hits give low values): 0.061 (active) | normalized growth (locus YBR023C, strain chs3, hits give low values): 0.0591 (active) | normalized growth (locus YBR171W, strain sec66, hits give low values): 0.0725 (active) | normalized growth (locus YBR231C, strain swc5, hits give low values): 0.0579 (active) | normalized growth (locus YBR279W, strain paf1, hits give low values): 0.0562 (active) | normalized growth (locus YCL011C, strain gbp2, hits give low values): 0.0544 (active) | normalized growth (locus YCL016C, strain dcc1, hits give low values): 0.0625 (active) | normalized growth (locus YCL069W, strain vba3, hits give low values): 0.0589 (active) | normalized growth (locus YCR088W, strain abp1, hits give low values): 0.0589 (active) | normalized growth (locus YDL005C, strain med2, hits give low values): 0.0705 (active) | normalized growth (locus YDL040C, strain nat1, hits give low values): 0.0546 (active) | normalized growth (locus YDR001C, strain nth1, hits give low values): 0.0558 (active) | normalized growth (locus YDR069C, strain doa4, hits give low values): 0.0627 (active) | normalized growth (locus YDR137W, strain rgp1, hits give low values): 0.0997 (active) | normalized growth (locus YDR159W, strain sac3, hits give low values): 0.0882 (active) | normalized growth (locus YDR195W, strain ref2): 0.117 (active) | normalized growth (locus YDR297W, strain sur2, hits give low values): 0.0544 (active) | normalized growth (locus YDR334W, strain swr1, hits give low values): 0.0588 (active) | normalized growth (locus YDR335W, strain msn5, hits give low values): 0.0583 (active) | normalized growth (locus YDR392W, strain spt3, hits give low values): 0.0729 (active) | normalized growth (locus YEL003W, strain gim4, hits give low values): 0.0524 (active) | normalized growth (locus YEL037C, strain rad23, hits give low values): 0.0551 (active) | normalized growth (locus YEL061C, strain CIN8 (second series), hits give low values): 0.0576 (active) | normalized growth (locus YER015W, strain faa2, hits give low values): 0.0585 (active) | normalized growth (locus YER016W, strain bim1, hits give low values): 0.0591 (active) | normalized growth (locus YER111C, strain swi4, hits give low values): 0.0671 (active) | normalized growth (locus YER155C, strain BEM2 (second series), hits give low values): 0.0885 (active) | normalized growth (locus YFR010W, strain ubp6, hits give low values): 0.0707 (active) | normalized growth (locus YGL167C, strain pmr1, hits give low values): 0.0693 (active) | normalized growth (locus YGL173C, strain kem1, hits give low values): 0.0649 (active) | normalized growth (locus YGL227W, strain vid30, hits give low values): 0.0625 (active) | normalized growth (locus YGL240W, strain doc1, hits give low values): 0.0739 (active) | normalized growth (locus YGL253W, strain hxk2, hits give low values): 0.054 (active) | normalized growth (locus YHR013C, strain ard1, hits give low values): 0.104 (active) | normalized growth (locus YHR027C, strain rpn1, hits give low values): 0.059 (active) | normalized growth [3]: 0.104 (active) | normalized growth (locus YHR079C, strain IRE1, hits give low values): 0.121 (active) | normalized growth (locus YHR142W, strain chs7, hits give low values): 0.0756 (active) | normalized growth (locus YJL092W, strain hpr5, hits give low values): 0.0585 (active) | normalized growth (locus YJL095W, strain BCK1 (second series), hits give low values): 0.0552 (active) | normalized growth (locus YJL095W, strain BCK1, hits give low values): 0.127 (active) | normalized growth (locus YJL115W, strain asf1, hits give low values): 0.0692 (active) | normalized growth (locus YJL129C, strain trk1, hits give low values): 0.084 (active) | normalized growth (locus YJL154C, strain vps35, hits give low values): 0.0565 (active) | normalized growth (locus YJL164C, strain tpk1, hits give low values): 0.0601 (active) | normalized growth (locus YJL166W, strain qcr8, hits give low values): 0.0623 (active) | normalized growth (locus YJR066W, strain TOR1, hits give low values): -0.00201 (active) | normalized growth (locus YKL160W, strain elf1, hits give low values): 0.0596 (active) | normalized growth (locus YKR026C, strain gcn3, hits give low values): 0.0592 (active) | normalized growth (locus YKR091W, strain srl3, hits give low values): 0.0544 (active) | normalized growth (locus YLL001W, strain dnm1, hits give low values): 0.0612 (active) | normalized growth (locus YLL026W, hits give low values): 0.0561 (active) | normalized growth (locus YLL041C, strain sdh2, hits give low values): 0.0533 (active) | normalized growth (locus YLR027C, strain aat2, hits give low values): 0.0538 (active) | normalized growth (locus YLR113W, strain HOG1, hits give low values): 0.158 (active) | normalized growth (locus YLR221C, strain rsa3, hits give low values): 0.0589 (active) | normalized growth (locus YLR258W, strain gsy2, hits give low values): 0.0574 (active) | normalized growth (locus YLR262C, strain YPT6 (second series), hits give low values): 0.0751 (active) | normalized growth (locus YLR320W, strain mms22, hits give low values): 0.0752 (active) | normalized growth (locus YLR342W, strain FKS1, hits give low values): 0.0642 (active) | normalized growth (locus YLR357W, strain rsc2, hits give low values): 0.118 (active) | normalized growth (locus YLR370C, strain arc18, hits give low values): 0.0628 (active) | normalized growth (locus YLR384C, strain iki3, hits give low values): 0.057 (active) | normalized growth (locus YML120C, strain ndi1, hits give low values): 0.0562 (active) | normalized growth (locus YMR058W, strain fet3, hits give low values): 0.0596 (active) | normalized growth (locus YMR125W, strain sto1, hits give low values): 0.0732 (active) | normalized growth (locus YMR129W, hits give low values): 0.0549 (active) | normalized growth (locus YMR205C, strain PFK2, hits give low values): 0.0834 (active) | normalized growth (locus YMR231W, strain pep5, hits give low values): 0.0636 (active) | normalized growth (locus YNL071W, strain lat1, hits give low values): 0.0584 (active) | normalized growth (locus YNL183C, strain NPR1, hits give low values): 0.00315 (active) | normalized growth (locus YNL209W, strain ssb2, hits give low values): 0.0563 (active) | normalized growth (locus YNL248C, strain rpa49, hits give low values): 0.0865 (active) | normalized growth (locus YNL322C, strain KRE1 (second series), hits give low values): 0.0621 (active) | normalized growth (locus YNR049C, strain mso1, hits give low values): 0.0553 (active) | normalized growth (locus YOR001W, strain rrp6, hits give low values): 0.0701 (active) | normalized growth (locus YOR070C, strain gyp1, hits give low values): 0.0564 (active) | normalized growth (locus YOR080W, strain dia2, hits give low values): 0.0614 (active) | normalized growth (locus YOR083W, strain WHI5, hits give low values): 0.0594 (active) | normalized growth (locus YOR106W, strain vam3, hits give low values): 0.066 (active) | normalized growth (locus YOR231W, strain MKK1, hits give low values): 0.109 (active) | normalized growth (locus YOR265W, strain rbl2, hits give low values): 0.0537 (active) | normalized growth (locus YOR270C, strain vph1, hits give low values): 0.0953 (active) | normalized growth (locus YOR290C, strain snf2, hits give low values): 0.0603 (active) | normalized growth (locus YPL051W, strain arl3, hits give low values): 0.0598 (active) | normalized growth (locus YPL078C, strain atp4, hits give low values): 0.0627 (active) | normalized growth (locus YPL106C, strain sse1, hits give low values): 0.103 (active) | normalized growth (locus YPL240C, strain hsp82, hits give low values): 0.0561 (active) | normalized growth (locus YPL256C, strain CLN2, hits give low values): 0.121 (active)

N#CCOc1ccc(Cl)cc1Cl
normalized growth (locus YAL013W, strain DEP1, hits give low values): 0.99 | normalized growth (locus YBR229C, strain ROT2, hits give low values): 0.97 | normalized growth (locus YDL101C, strain DUN1, hits give low values): 0.976 | normalized growth (locus YDR150W, strain NUM1, hits give low values): 0.95 | normalized growth (locus YEL061C, strain CIN8, hits give low values): 0.99 | normalized growth (locus YGR078C, strain PAC10, hits give low values): 0.965 | normalized growth [3]: 0.95 | normalized growth (locus YHR087W, strain rtc3, hits give low values): 0.977 | normalized growth (locus YJR043C, strain POL32, hits give low values): 0.975 | normalized growth (locus YJR075W, strain HOC1, hits give low values): 0.915 | normalized growth (locus YLR039C, strain RIC1, hits give low values): 1.07 | normalized growth (locus YLR058C, strain SHM2 (second series), hits give low values): 0.954 | normalized growth (locus YLR085C, strain ARP6, hits give low values): 1 | normalized growth (locus YLR262C, strain YPT6, hits give low values): 1.01 | normalized growth (locus YML094W, strain GIM5, hits give low values): 0.983 | normalized growth (locus YMR219W, strain ESC1, hits give low values): 0.955 | normalized growth (locus YMR263W, strain SAP30, hits give low values): 0.987 | normalized growth [1]: 1.06 | normalized growth (locus YNL153C, strain GIM3, hits give low values): 0.997 | normalized growth (locus YNL298W, strain CLA4 (second series), hits give low values): 1.02 | normalized growth (locus YNL322C, strain KRE1, hits give low values): 0.96 | normalized growth (locus YNR030W, strain Alg12, hits give low values): 0.997 | normalized growth (locus YOL006C, strain TOP1, hits give low values): 1.06 | normalized growth [2]: 1.12 | normalized growth (locus YPL241C, strain CIN2, hits give low values): 0.985 | normalized growth (locus YPR135W, strain CTF4, hits give low values): 0.968
